In PubChem BioAssay AID463187 (University of Pittsburgh Molecular Library Screening Center, 2010):
Hit rate of the full screen: of about 220,000 compounds, about 1,500 (0.68%) were called active. The full list was thinned out, with actives kept by preference. Unmarked numbers belong to inactive results.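 The calls were made as follows: active = Hck-Nef kinase inhibition above about 50% (limit read from the data); inactive = inhibition below that limit.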

Molecular target: Tyrosine-protein kinase HCK (Homo sapiens) (UniProt P08631)
Sequence (P08631 whole entry, looked up): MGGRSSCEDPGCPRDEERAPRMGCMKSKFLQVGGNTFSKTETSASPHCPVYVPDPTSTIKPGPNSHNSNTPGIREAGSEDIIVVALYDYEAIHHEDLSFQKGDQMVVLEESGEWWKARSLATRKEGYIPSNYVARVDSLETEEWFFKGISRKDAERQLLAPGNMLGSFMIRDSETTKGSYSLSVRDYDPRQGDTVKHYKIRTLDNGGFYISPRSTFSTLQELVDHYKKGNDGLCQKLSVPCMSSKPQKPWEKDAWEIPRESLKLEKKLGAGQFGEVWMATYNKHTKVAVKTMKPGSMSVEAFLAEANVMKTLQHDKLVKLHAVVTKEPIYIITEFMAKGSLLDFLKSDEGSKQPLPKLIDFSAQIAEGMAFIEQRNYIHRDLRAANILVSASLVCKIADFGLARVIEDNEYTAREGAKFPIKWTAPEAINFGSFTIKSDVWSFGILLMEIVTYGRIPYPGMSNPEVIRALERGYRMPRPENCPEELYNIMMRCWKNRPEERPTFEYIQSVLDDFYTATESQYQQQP
Assay: Hck:Nef complex kinase activity blockers – biochemical, Z-Lyte FRET, 384-well, Hck-YEEI, primary screen (AID 463187);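 also: 0% = DMSO with Hck plus Nef and 100% = Hck alone without Nef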
Settings: Recombinant Hck-YEEI plus Nef, Z-Lyte FRET kinase assay; at 20 µM; hits give high values

| Compound | inhibition |
| --- | --- |
| O=C1Oc2ccccc2C(=O)/C1=C/c1ccccc1O | 80.6% (active) |
| CCN(CC)c1ccc2cc(C(=O)O)c(=O)oc2c1 | 179% (active) |
| O=C(COC(=O)CSc1nnc(-c2ccc(Cl)cc2)o1)Nc1cc(Cl)cc(Cl)c1 | 3.81% |
| CCOC(=O)c1sc(-c2cccc([N+](=O)[O-])c2)cc1N | 22% |
| CCn1c(=O)c2cc(C(=O)Nc3cccc(C(C)=O)c3)sc2c2ccccc21 | 53.6% (active) |
| Cc1nnc(SCC(=O)NNC(=O)c2ccc(Cl)cc2)n1CC1CCCO1 (stereo not given) | 22.1% |
| COc1ccc(C(=O)O/N=C(\N)Cc2ccc(Cl)cc2Cl)cc1OC | 3.19% |
| COC(=O)COc1ccc2oc(=O)cc(C)c2c1 | 1.26% |
| Cc1sc2c(c1C)c(=O)n(-c1ccccc1)c(=O)n2CC(=O)NCC1CCCO1 (stereo not given) | -19.9% |
| CN(C)C(=S)Nc1ccc(Br)cc1Cl | 14.6% |
| C=C(C)COc1ccc(-c2n[nH]c(C)c2-c2ccccc2)c(O)c1 | -0.0537% |
| Cc1cc(C)c2c(n1)nn1c(N3CCOCC3)cc(C)nc21 | 58.8% (active) |
| CCCCCC(=O)Nc1ccc(S(=O)(=O)Nc2ccc(Cl)nn2)cc1 | -1.44% |
| O=C(N/N=C/c1ccc([N+](=O)[O-])cc1)C(=O)N1CCCC1 | 6.04% |
| O=C(NNC(=O)c1ccc(Cl)cc1Cl)c1cccs1 | 22.7% |
| c1ccc(CSc2nnc(-c3ccco3)c(-c3ccco3)n2)cc1 | 61.4% (active) |
| Cc1nnc(NC(=O)CSc2nc(C3CCCCC3)nc3ccccc23)s1 | -0.612% |
| CCC1=NN2C(=N)/C(=C/c3cc(C)n(-c4ccccc4)c3C)C(=O)N=C2S1 | 15.3% |
| Cc1ccc(C)c(SCc2nc3sc(C(=O)O)c(C)c3c(=O)[nH]2)c1 | 30.6% |
| CC1CCCN(CC(O)COc2ccc3c(c2)OCO3)C1 (stereo not given) | 18.9% |
| Cc1cc(C)cc(C(=O)NC(=S)Nc2ccc3[nH]c(=O)[nH]c3c2)c1 | 2.61% |
| O=C(NC1CCCCCC1)c1cccnc1Sc1ccc(Cl)cc1 | 2.04% |
| COc1cccc(CN(C)CC(=O)Nc2ccccc2C(=O)Nc2ccccc2)c1 | 4.04% |
| Cc1ccc2nc(-c3ccncc3)cc(C(=O)Nc3ccc(OC(F)F)cc3)c2c1 | 53.4% (active) |

| Compound | inhibition |
| --- | --- |
| C=CCSc1nc(Cc2ccc(Cl)cc2)nc2ccccc12 | -0.392% |
| COc1ccc(C(=O)n2nc(-c3ccc(Cl)cc3)nc2N)cc1OC | 81.4% (active) |
| COC(=O)Cn1c(=NC(=O)c2cc(OC)c(OC)c(OC)c2)sc2cc(OC)ccc21 | -1.02% |
| Clc1ccc(-n2nnnc2CN2CCCCC2)cc1Cl | 2.13% |
| C/C=C/C(=O)Nc1nnc(C(C)C)s1 | 6.42% |
| Cc1c(NC(=O)/C=C/C(=O)O)cccc1[N+](=O)[O-] | 0.166% |
| Cc1cc(/C=C2/C(=N)N3C(=NC2=O)SN=C3S(C)(=O)=O)c(C)n1-c1ccccc1 | 0.408% |
| COC(=O)c1ccc(OCC(O)CN(CCO)CC(O)Cn2ccc3ccccc32)cc1 (stereo not given) | 60.4% (active) |
| Cc1ccc(CN(C)CC(=O)Nc2cccc([N+](=O)[O-])c2)o1 | -2.63% |
| CCOc1ccc(N2C(=O)Nc3ccccc3C2(O)C(=O)NCc2ccco2)cc1 (stereo not given) | 20.7% |
| Cc1cc(C)c2c(n1)nn1c(N3CCN(c4cccc(Cl)c4)CC3)cc(C)nc21 | 35.2% |
| CC(=O)Nc1cc2ccc(OC(C)=O)cc2oc1=O | 23.3% |
| Cc1cc(C)c2nc(-c3cccnc3)cc(C(=O)Nc3ccc(S(=O)(=O)Nc4onc(C)c4C)cc3)c2c1 | 62.9% (active) |
| CC(=O)Nc1ccc(Nc2c3ccccc3nc3ccccc23)cc1 | 12.8% |
| COc1ccccc1C(=O)Oc1ccc(N2C(=O)CCC2=O)cc1 | 1.47% |
| CC(=O)Nc1ccc(/C(C)=N/NC(=O)CN(c2ccccc2Br)S(C)(=O)=O)cc1 | 3.92% |
| N#C/C(=C/c1ccc(N2CCOCC2)o1)C(=O)N1CCOCC1 | 1.17% |
| CC(=O)Nc1ccc(OCCC[n+]2cccc(C(=O)[O-])c2)cc1 | 12% |
| Cc1ccc(-n2ncc3c(=O)n(-c4ccc(C)c(C)c4)c(-c4ccco4)nc32)cc1 | -0.384% |
| Cc1nn(C)cc1CNC(=O)Nc1ccc(Cl)cc1 | 12.3% |
| C=CCn1c(N)c(S(=O)(=O)c2cccs2)c2nc3ccccc3nc21 | 21.6% |
| COc1ccc(-c2cc(C(=O)NCCCn3ccnc3)no2)cc1 | -9.96% |
| N#Cc1c(-c2cccs2)nc(SCC(=O)c2ccc(Br)cc2)[nH]c1=O | 72.7% (active) |
| CC(C)Cc1nn2c(=O)cc(O)nc2s1 | 1.45% |

| Compound | inhibition |
| --- | --- |
| CN(CC(=O)Nc1cccc(F)c1)CC(=O)Nc1cccc([N+](=O)[O-])c1 | 64.6% (active) |
| Cc1cccn2c(=O)c3cc(C(=O)N4COCC4(C)C)n(C)c3nc12 | 11.2% |
| Cc1cccn2c(=O)c3cc(C#N)c(=NC(=O)c4cccnc4)n(CC4CCCO4)c3nc12 (stereo not given) | 35.1% |
| CC(=O)c1cccc(NC(=O)c2ccncc2)c1 | -1.38% |
| O=C1c2ccccc2S(=O)(=O)N1CC(O)Cn1c2ccccc2c2ccccc21 (stereo not given) | 0.294% |
| COc1ccc(CCNC(=O)COC(=O)/C=C/c2cccs2)cc1OC | 19.3% |
| O=C(Nc1ccc(S(=O)(=O)Nc2nccs2)cc1)c1cc(-c2ccncc2)nc2ccccc12 | 75% (active) |
| CCC(C)(C)NC(=O)CN(Cc1cccs1)C(=O)CNS(=O)(=O)c1ccc(F)cc1 | 15.6% |
| O=C(NCc1ccccc1)C1CCCN(c2nc3ccsc3c(=O)s2)C1 (stereo not given) | 63.7% (active) |
| CCOc1cc(C2C(C(=O)OC)=CN(C3CCCC3)C=C2C(=O)OC)cc(Br)c1O | 1.91% |
| CC(C)OC(=O)Cn1nc(C(F)(F)F)c2c1CCCC2 | 22.4% |
| COc1ccc2oc(=O)c(C(=O)N3CCCC3)cc2c1 | 22% |
| Cc1ccc(N(CC(=O)Nc2cc(C)cc(C)c2)S(=O)(=O)c2cccc3nonc23)cc1 | 2.67% |
| Cc1ccc(CN(C(=O)c2sc3ccccc3c2Cl)C2CCS(=O)(=O)C2)cc1 (stereo not given) | 3.1% |
| O=C(O)/C=C/c1cn(Cc2ccccc2)nc1-c1cccs1 | -1.06% |
| Cc1ncc(CC(=O)n2cc(C(=O)c3cc(Cl)ccc3O)cn2)s1 | 78.7% (active) |
| CCOc1ccc(CCNC(=O)C2=C(C)C(=O)OC23CCC(C)CC3)cc1OCC (stereo not given) | 25.3% |
| CCOc1ccc(C2c3[nH]c4ccccc4c3CCN2Cc2cccn2-c2ncccn2)cc1 (stereo not given) | 15.4% |
| CCCc1cc(=O)oc2c(C)c(O)c(CN3CCCCC3)cc12 | 31% |
| CCS(=O)(=O)c1ccc2c(c1)N(S(=O)(=O)c1ccccc1)CC(C(=O)O)O2 (stereo not given) | 1.06% |
| Cc1ccc(C)c(NC(=S)NCC(c2cccnc2)N2CCOCC2)c1 (stereo not given) | 0.595% |
| Cc1cc(C)c2c(n1)nn1c(-n3ccnc3)cc(C)nc21 | 5.47% |
| O=C(Nc1ccc(S(=O)(=O)Nc2nccs2)cc1)c1cc(=O)[nH]c2ccccc12 | 8.68% |
| Cc1ccc(-n2c(=O)c(C#N)cc3c(=O)n4ccccc4nc32)cc1C | 73.3% (active) |

| Compound | inhibition |
| --- | --- |
| O=C(NNC(=O)c1cccnc1)Nc1ccccc1 | -0.546% |
| Nc1ccc(-c2nnc(-c3ccc(-c4ccccc4)cc3)o2)cc1 | 2.48% |
| Cc1ccc(CCC(=O)Nc2ncc(Cc3cc(Cl)ccc3Cl)s2)o1 | 6.19% |
| Cc1cc(OC(=O)c2ccccc2Cl)ccc1N1C(=O)CCC1=O | 52.4% (active) |
| O=C(N/N=C/c1ccco1)c1ccc(NC(=O)C2CC2)cc1 | 1.97% |
| O=C(CSc1cccc2cccnc12)N/N=C/c1cccnc1 | 51.3% (active) |
| COc1ccc(NC(=O)COc2ccc(C(=O)OCC(=O)N(C)C3CCS(=O)(=O)C3)cc2OC)cc1 (stereo not given) | -34.5% |
| CCCc1nc2ccccc2c(C(=O)OCC(=O)c2ccc3c(c2)NC(=O)CO3)c1CC | -1.08% |
| Cc1nn(CC(=O)Nc2ccc(N(C)C)cc2)c(C)c1[N+](=O)[O-] | 4.36% |
| CCn1c(SCC(=O)Nc2ccc(S(=O)(=O)Nc3onc(C)c3C)cc2)nnc1-c1ccccc1 | 0.636% |
| Cc1c(C(=O)Nc2ccccc2Cl)oc2ccc(S(=O)(=O)N3CCC4(CC3)OCCO4)cc12 | 74.2% (active) |
| COc1ccc(/C=C2/C(=O)OCc3cc(OC)c(OC)cc32)c(OC)c1 | 1.93% |
| Cc1ccc(-n2c(C)cc(/C=N/Nc3ccc([N+](=O)[O-])cn3)c2C)c(C)c1 | 0.189% |
| CN(C)C(=O)c1nc2ccc(Cl)cn2c1CN1CCN(c2ncccn2)CC1 | 16.5% |
| COCC(C)NC(=O)COc1nncc2ccccc12 (stereo not given) | 21.5% |
| COC(=O)C1=C(C)Nc2ncnn2C1c1cccnc1 (stereo not given) | 0.821% |
| O=C1CSC(=S)N1/N=C/c1ccc(O)c([N+](=O)[O-])c1 | 118% (active) |
| Cc1ccc2nc(-c3cccc(Br)c3)cc(C(=O)Nn3cnnc3)c2c1 | -7.45% |
| O=C(CCCCCNC(=O)c1ccccc1)N/N=C/c1ccccc1 | 9.24% |
| CCOc1ccccc1NC(=O)c1cc(S(=O)(=O)N2CCC3(CC2)OCCO3)ccc1F | 2.23% |
| Cc1[nH]nc(-c2ccc(OCc3cnn(-c4ccccc4)c3)cc2O)c1Oc1ccc(Cl)cc1 | 0.631% |
| CCOC(=O)c1cc2c(=O)n3ccccc3nc2n(CC(C)C)c1=NC(=O)c1c(-c2c(F)cccc2Cl)noc1C | 8.32% |
| CCOC(=O)c1cc2n(c1N)-c1ccccc1C2=O | -1.56% |
